NF-kB reporter, IRF reporter and viability score data for 13 compounds are collected here from the supplement of paper PMC10646978.

Structures are written as SMILES. ± gives the standard deviation.

What all share (settings): modulator concentration 10 µM
Assay [1] has as its system RAW-Dual (murine macrophage reporter line). Nature of the assay: NF-kB reporter (SEAP) activity fold change vs agonist alone; higher = enhanced NF-kB activity. Summed up:
(§1)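 RAW-Dual murine macrophage reporter cells were plated at 50 000 per well in 384-well plates, pin-transferred compound to 10 μM final, and pre-incubated for 1 hour at 37 °C before a PRR agonist was added and the cells incubated overnight. NF-κB activity was read from supernatant SEAP with QUANTI-Blue at 620 nm absorbance, and IRF activity from Lucia luciferase with QUANTI-Luc by luminescence. Each signal was expressed as fold change by dividing by the mean agonist-only control on the same plate. Two replicate plates were averaged, with errors obtained by propagation.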

For assay [2] the test system is unchanged. Description: IRF reporter (Lucia luciferase) activity fold change vs agonist alone; higher = enhanced IRF activity. Put shortly: as §1
The test system is the same in assay [3]. Description: viability score (confluency relative to resting cells, overnight) (fraction); higher = more viable, active = viable (0.7 or more). Put shortly:
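RAW-Dual macrophages in 384-well plates were treated overnight with compound at 10 μM final. IncuCyte imaging recorded confluency, and IncuCyte software built two confluency masks across every imaged well. The viability score expresses confluency relative to resting cells and was judged against a cutoff, which a compound met only if both masks exceeded 70% of resting cells.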

[4] abbreviates: agonist: CpG ODN 1826 0.5 ug/mL.

As to `COc1cc(CNC2CCCc3ccccc32)cc(OC)c1OC` (stereo unspecified), the results for the NF-kB reporter in assay [1] (setting [4]), in assay [1] (agonist: LPS 0.1 ug/mL) and in assay [1] (agonist: MPLA […]) were 0.878 ± 0.074, 1.02 ± 0.095 and 0.982 ± 0.04, respectively. Moreover, the results for the IRF reporter in assay [2] (agonist: 3'3'-cGAMP 10 ug/mL), in assay [2] (agonist: LPS 0.1 ug/mL) and in assay [2] (agonist: MPLA […]) were 0.865 ± 0.056, 1.05 ± 0.087 and 0.972 ± 0.15, respectively. Moreover, the viability score in assay [3] was 0.992 (active).
On to `CCOc1ccccc1OCCCCOc1ccc(Cl)c(C)c1`, for which the NF-kB reporter in assay [1] (setting [4]) came out at 0.947 ± 0.11; in assay [1] (agonist: LPS 0.1 ug/mL), 1.12 ± 0.081; in assay [1] (agonist: MPLA […]) it was 1.07 ± 0.084. For the same compound, the IRF reporter was 0.937 ± 0.1 in assay [2] (agonist: 3'3'-cGAMP 10 ug/mL), 1.03 ± 0.16 in assay [2] (agonist: LPS 0.1 ug/mL) and 1.15 ± 0.35 in assay [2] (agonist: MPLA […]). Further, the viability score in assay [3] is 1 (active).
For the compound `COC(=O)C1=C(C)NC(=O)CC1c1c(F)cccc1Cl` (stereo unspecified), the NF-kB reporter in assay [1] (setting [4]) is 0.986 ± 0.083; in assay [1] (agonist: LPS 0.1 ug/mL) it was 0.993 ± 0.087; in assay [1] (agonist: MPLA […]), 0.975 ± 0.041. The IRF reporter in assay [2] (agonist: 3'3'-cGAMP 10 ug/mL) was 0.87 ± 0.032; in assay [2] (agonist: LPS 0.1 ug/mL) it was 1.03 ± 0.091; in assay [2] (agonist: MPLA […]), 1.06 ± 0.14. Moreover, the viability score in assay [3] is 0.995 (active).
Regarding `O=[N+]([O-])c1ccc(CSc2nc3cccnc3[nH]2)cc1`, the values for the NF-kB reporter in assay [1] (setting [4]), in assay [1] (agonist: LPS 0.1 ug/mL) and in assay [1] (agonist: MPLA […]) were 1.17 ± 0.19, 0.949 ± 0.12 and 0.905 ± 0.077, respectively. Moreover, the values for the IRF reporter in assay [2] (agonist: 3'3'-cGAMP 10 ug/mL), in assay [2] (agonist: LPS 0.1 ug/mL) and in assay [2] (agonist: MPLA […]) were 0.935 ± 0.028, 1.16 ± 0.12 and 1.22 ± 0.2, respectively. The viability score in assay [3] is 1.01 (active).
For the compound `CCN(CC)CC#CCOC(=O)C(O)(c1ccccc1)C1CCCCC1.Cl` (stereo unspecified), the figures for the NF-kB reporter in assay [1] (setting [4]), in assay [1] (agonist: LPS 0.1 ug/mL) and in assay [1] (agonist: MPLA […]) were 0.873 ± 0.057, 1.01 ± 0.11 and 1.05 ± 0.084, respectively. For the same compound, the IRF reporter in assay [2] (agonist: 3'3'-cGAMP 10 ug/mL) stood at 0.998 ± 0.047; in assay [2] (agonist: LPS 0.1 ug/mL), 1.12 ± 0.2; in assay [2] (agonist: MPLA […]) it was 1.19 ± 0.29. The viability score in assay [3] was 1.02 (active).
Turning to `CC(C(=O)O)c1ccc(C(=O)c2cccs2)cc1` (stereo unspecified), the NF-kB reporter was found to be 1.17 ± 0.17 in assay [1] (setting [4]), 1.08 ± 0.24 in assay [1] (agonist: LPS 0.1 ug/mL) and 0.995 ± 0.065 in assay [1] (agonist: MPLA […]). Further, the IRF reporter is 0.97 ± 0.03 in assay [2] (agonist: 3'3'-cGAMP 10 ug/mL), 1.22 ± 0.14 in assay [2] (agonist: LPS 0.1 ug/mL) and 1.23 ± 0.14 in assay [2] (agonist: MPLA […]). Besides, the viability score in assay [3] is 1.01 (active).
Regarding `C=Cc1c(C)c2cc3nc(cc4[nH]c(cc5nc(cc1[nH]2)C(C)=C5CCC(=O)O)c(CCC(=O)OC)c4C)[C@@]1(C)C3=CC=C(C(=O)OC)C1C(=O)OC` (stereo partly specified) [Prestw-1105], the figures for the NF-kB reporter in assay [1] (setting [4]), in assay [1] (agonist: LPS 0.1 ug/mL) and in assay [1] (agonist: MPLA […]) were 0.611 ± 0.075, 0.869 ± 0.069 and 1.17 ± 0.16, respectively. Also, the IRF reporter in assay [2] (agonist: 3'3'-cGAMP 10 ug/mL) turned out to be 0.131 ± 0.018; in assay [2] (agonist: LPS 0.1 ug/mL), 0.642 ± 0.13; in assay [2] (agonist: MPLA […]), 0.457 ± 0.16. Besides, the viability score in assay [3] is 0.669 (inactive).
Consider `O=C(Nc1ccc(F)c([N+](=O)[O-])c1)c1cccs1`, for which the NF-kB reporter is 1.07 ± 0.072 in assay [1] (setting [4]), 1.2 ± 0.098 in assay [1] (agonist: LPS 0.1 ug/mL) and 1.11 ± 0.067 in assay [1] (agonist: MPLA […]). For the same compound, the values for the IRF reporter in assay [2] (agonist: 3'3'-cGAMP 10 ug/mL), in assay [2] (agonist: LPS 0.1 ug/mL) and in assay [2] (agonist: MPLA […]) were 0.964 ± 0.037, 1.61 ± 0.14 and 1.37 ± 0.13, respectively. Further, the viability score in assay [3] was 0.975 (active).
As to `O=C(COc1ccc2ccccc2c1)Nc1cnoc1`, the NF-kB reporter in assay [1] (setting [4]) was determined as 1.12 ± 0.35; in assay [1] (agonist: LPS 0.1 ug/mL) it was 1.14 ± 0.081; in assay [1] (agonist: MPLA […]) it was 1.12 ± 0.088. Further, the IRF reporter in assay [2] (agonist: 3'3'-cGAMP 10 ug/mL) is 0.92 ± 0.053; in assay [2] (agonist: LPS 0.1 ug/mL), 1.05 ± 0.17; in assay [2] (agonist: MPLA […]), 0.942 ± 0.1. In assay [3], the viability score was 1 (active).
Regarding `O=C(c1cccs1)c1nc2c(n1O)CCCCC2`, the NF-kB reporter is 1.01 ± 0.079 in assay [1] (setting [4]), 1.02 ± 0.076 in assay [1] (agonist: LPS 0.1 ug/mL) and 0.967 ± 0.069 in assay [1] (agonist: MPLA […]). In addition, the IRF reporter in assay [2] (agonist: 3'3'-cGAMP 10 ug/mL) was found to be 0.992 ± 0.056; in assay [2] (agonist: LPS 0.1 ug/mL), 1.17 ± 0.18; in assay [2] (agonist: MPLA […]), 0.858 ± 0.085. In assay [3], the viability score was 0.899 (active).
For `Cl.Nc1c2c(nc3ccccc13)CCCC2`, the values for the NF-kB reporter in assay [1] (setting [4]), in assay [1] (agonist: LPS 0.1 ug/mL) and in assay [1] (agonist: MPLA […]) were 0.172 ± 0.048, 0.751 ± 0.041 and 0.918 ± 0.06, respectively. For the same compound, the IRF reporter in assay [2] (agonist: 3'3'-cGAMP 10 ug/mL) was found to be 0.616 ± 0.024; in assay [2] (agonist: LPS 0.1 ug/mL) it was 0.806 ± 0.25; in assay [2] (agonist: MPLA […]), 0.837 ± 0.12. The viability score in assay [3] was 0.995 (active).
Regarding `C[C@H]1[C@@H](OC(=O)CCC(=O)O)O[C@@H]2O[C@]3(C)CC[C@H]4[C@H](C)CC[C@@H]1[C@@]24OO3`, the NF-kB reporter in assay [1] (setting [4]) turned out to be 1.02 ± 0.071; in assay [1] (agonist: LPS 0.1 ug/mL), 1.12 ± 0.11; in assay [1] (agonist: MPLA […]), 0.95 ± 0.043. The values for the IRF reporter in assay [2] (agonist: 3'3'-cGAMP 10 ug/mL), in assay [2] (agonist: LPS 0.1 ug/mL) and in assay [2] (agonist: MPLA […]) were 0.934 ± 0.11, 1.11 ± 0.14 and 1.06 ± 0.25, respectively. Also, in assay [3], the viability score was 1 (active).
As to `NC(=O)[C@@H](CCC(F)(F)F)N(Cc1ccc(-c2ncon2)cc1F)S(=O)(=O)c1ccc(Cl)cc1`, the NF-kB reporter was found to be 0.744 ± 0.062 in assay [1] (setting [4]), 1.04 ± 0.049 in assay [1] (agonist: LPS 0.1 ug/mL) and 1.31 ± 0.16 in assay [1] (agonist: MPLA […]). Besides, the IRF reporter in assay [2] (agonist: 3'3'-cGAMP 10 ug/mL) is 0.949 ± 0.051; in assay [2] (agonist: LPS 0.1 ug/mL), 1.43 ± 0.084; in assay [2] (agonist: MPLA […]) it was 1.58 ± 0.13. Also, the viability score in assay [3] is 0.997 (active).
